The supplement of paper PMC10849652
Of roughly 7,900 targets only a part is listed; those with a hit were picked by preference. About 0.6% of all pairs of compound and target were hits.

What follows are targets tested with COc1cc2ncnc(Nc3ccc(F)c(Cl)c3)c2cc1OCCCN1CCOCC1 [gefitinib] (assay: log2 fold change, soluble protein after heating vs DMSO (PISA); higher = thermal stabilisation; K562 cells, 10 uM, 30 min; active = over 0.2 and 3.5 SD of the protein, either way, in both replicates (recomputed)).
How it was run: (§1)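 Aliquots of K562 cells (2×10^6 cells/mL) treated with 10 μM compound for 30 min were heated for 3 min over 48°C-58°C. After pooling and extraction in PBS with 0.5% NP-40 at 4°C, soluble protein from a 21,000xg, 90 min spin was quantified by TMTpro 16plex LC-MS/MS with channel sums equalised. Thermal stability is expressed against control samples, from duplicates, as a log2 fold change.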

Sequence of UniProt P00390 (P00390 whole entry, looked up): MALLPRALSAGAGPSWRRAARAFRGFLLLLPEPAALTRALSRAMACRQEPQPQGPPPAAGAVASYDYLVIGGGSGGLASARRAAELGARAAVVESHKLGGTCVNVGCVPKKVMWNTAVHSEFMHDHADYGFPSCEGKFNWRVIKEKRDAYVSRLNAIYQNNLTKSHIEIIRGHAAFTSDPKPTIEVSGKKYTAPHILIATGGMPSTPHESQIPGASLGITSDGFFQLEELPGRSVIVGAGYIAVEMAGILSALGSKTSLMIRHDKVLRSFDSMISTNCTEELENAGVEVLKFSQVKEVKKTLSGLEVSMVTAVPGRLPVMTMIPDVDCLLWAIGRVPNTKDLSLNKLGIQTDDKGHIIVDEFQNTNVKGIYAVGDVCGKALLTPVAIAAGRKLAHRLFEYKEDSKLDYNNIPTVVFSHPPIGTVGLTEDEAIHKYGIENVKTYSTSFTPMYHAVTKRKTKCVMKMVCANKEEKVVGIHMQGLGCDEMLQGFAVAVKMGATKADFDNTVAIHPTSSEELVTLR
Sequence of UniProt P23434 (P23434 whole entry, looked up): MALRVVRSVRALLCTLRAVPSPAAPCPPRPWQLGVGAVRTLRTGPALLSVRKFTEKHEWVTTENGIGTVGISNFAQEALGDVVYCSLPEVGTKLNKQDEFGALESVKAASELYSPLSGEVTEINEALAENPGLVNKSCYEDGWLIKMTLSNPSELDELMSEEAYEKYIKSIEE
Sequence of UniProt O14526 (O14526 whole entry, looked up): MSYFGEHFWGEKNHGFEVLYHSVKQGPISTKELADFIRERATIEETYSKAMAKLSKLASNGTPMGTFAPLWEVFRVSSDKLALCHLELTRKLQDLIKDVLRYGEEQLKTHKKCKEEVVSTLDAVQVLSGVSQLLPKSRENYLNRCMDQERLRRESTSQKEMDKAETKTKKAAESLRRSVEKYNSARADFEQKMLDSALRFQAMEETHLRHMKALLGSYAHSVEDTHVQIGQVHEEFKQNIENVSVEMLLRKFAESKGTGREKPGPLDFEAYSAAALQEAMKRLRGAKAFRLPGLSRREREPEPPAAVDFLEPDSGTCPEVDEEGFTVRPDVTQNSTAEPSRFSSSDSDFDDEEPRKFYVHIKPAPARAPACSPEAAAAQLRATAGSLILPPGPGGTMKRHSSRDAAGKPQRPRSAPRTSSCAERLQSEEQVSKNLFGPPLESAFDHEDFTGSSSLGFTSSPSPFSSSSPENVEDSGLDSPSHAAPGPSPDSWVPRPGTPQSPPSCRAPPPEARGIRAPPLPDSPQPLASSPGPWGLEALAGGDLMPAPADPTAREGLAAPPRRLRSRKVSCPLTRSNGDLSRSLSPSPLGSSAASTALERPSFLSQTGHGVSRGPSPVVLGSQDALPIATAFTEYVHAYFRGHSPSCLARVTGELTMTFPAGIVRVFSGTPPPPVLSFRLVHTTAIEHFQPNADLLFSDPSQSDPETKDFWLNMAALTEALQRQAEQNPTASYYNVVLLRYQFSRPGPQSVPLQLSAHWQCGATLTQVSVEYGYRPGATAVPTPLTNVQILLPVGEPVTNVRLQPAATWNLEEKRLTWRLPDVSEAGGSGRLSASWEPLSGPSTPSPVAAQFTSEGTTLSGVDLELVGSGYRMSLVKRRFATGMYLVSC
Sequence of UniProt Q9UJY4 (Q9UJY4 whole entry, looked up): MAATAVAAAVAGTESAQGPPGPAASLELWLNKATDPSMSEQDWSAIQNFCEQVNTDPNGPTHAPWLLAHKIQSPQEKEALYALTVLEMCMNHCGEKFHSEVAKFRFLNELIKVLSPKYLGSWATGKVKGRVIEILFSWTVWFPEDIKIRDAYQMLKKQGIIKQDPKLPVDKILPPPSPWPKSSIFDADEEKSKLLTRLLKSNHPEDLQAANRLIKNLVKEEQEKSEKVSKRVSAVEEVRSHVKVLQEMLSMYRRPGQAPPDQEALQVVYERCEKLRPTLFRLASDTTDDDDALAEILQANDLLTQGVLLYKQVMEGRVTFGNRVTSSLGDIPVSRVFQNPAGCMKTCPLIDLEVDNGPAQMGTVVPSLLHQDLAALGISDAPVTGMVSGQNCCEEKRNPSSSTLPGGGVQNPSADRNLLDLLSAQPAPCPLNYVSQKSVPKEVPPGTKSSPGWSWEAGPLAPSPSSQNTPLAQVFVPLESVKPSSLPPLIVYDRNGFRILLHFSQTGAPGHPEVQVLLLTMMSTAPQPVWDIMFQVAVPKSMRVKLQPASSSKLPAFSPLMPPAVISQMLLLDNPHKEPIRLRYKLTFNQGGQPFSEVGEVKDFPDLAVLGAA
Sequence of UniProt P49448 (P49448 whole entry, looked up): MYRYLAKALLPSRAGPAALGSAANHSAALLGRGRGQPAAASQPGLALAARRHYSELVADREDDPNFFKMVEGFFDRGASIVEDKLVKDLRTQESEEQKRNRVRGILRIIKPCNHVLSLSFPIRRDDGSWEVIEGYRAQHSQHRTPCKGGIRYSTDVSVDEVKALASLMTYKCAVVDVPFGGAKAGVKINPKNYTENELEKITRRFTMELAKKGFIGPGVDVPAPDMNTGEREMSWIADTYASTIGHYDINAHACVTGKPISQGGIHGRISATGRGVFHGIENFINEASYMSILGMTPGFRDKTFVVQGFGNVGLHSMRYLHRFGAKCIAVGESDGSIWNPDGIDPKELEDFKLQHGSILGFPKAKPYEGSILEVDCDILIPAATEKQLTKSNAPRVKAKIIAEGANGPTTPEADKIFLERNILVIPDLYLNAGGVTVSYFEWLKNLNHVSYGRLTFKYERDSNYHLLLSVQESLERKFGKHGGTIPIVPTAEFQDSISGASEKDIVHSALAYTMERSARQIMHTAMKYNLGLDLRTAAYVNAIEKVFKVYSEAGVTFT
Sequence of UniProt O15347 (O15347 whole entry, looked up): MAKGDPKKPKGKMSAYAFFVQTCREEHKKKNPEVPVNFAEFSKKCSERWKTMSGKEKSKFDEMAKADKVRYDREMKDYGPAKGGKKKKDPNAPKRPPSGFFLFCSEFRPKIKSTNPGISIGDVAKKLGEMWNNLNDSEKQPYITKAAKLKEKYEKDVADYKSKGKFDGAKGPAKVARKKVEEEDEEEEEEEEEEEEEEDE
Sequence of UniProt Q9HCG7 (Q9HCG7 whole entry, looked up): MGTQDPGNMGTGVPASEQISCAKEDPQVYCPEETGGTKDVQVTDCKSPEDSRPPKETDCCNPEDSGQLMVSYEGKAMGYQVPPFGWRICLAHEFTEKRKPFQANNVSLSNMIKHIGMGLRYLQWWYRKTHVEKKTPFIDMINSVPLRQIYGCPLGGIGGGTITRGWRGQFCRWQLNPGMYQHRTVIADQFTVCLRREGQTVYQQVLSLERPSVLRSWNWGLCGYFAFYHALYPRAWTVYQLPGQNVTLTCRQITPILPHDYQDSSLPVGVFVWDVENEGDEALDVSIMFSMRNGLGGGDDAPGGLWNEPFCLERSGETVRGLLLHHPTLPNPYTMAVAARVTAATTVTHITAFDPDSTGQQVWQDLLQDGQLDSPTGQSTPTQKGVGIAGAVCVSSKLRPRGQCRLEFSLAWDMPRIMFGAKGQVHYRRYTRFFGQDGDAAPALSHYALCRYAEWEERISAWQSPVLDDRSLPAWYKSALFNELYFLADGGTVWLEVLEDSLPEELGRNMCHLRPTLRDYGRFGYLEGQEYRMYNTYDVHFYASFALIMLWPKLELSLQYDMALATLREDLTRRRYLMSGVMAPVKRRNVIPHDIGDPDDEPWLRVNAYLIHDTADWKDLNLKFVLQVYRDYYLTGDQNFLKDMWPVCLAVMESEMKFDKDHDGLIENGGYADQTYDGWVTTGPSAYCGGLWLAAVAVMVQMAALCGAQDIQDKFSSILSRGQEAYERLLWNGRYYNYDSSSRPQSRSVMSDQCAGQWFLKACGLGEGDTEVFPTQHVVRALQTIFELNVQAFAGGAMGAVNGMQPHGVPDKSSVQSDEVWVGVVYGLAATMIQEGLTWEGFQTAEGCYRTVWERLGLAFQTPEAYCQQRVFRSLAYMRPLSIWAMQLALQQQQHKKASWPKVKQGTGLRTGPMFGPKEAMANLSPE
Sequence of UniProt P13807 (P13807 whole entry, looked up): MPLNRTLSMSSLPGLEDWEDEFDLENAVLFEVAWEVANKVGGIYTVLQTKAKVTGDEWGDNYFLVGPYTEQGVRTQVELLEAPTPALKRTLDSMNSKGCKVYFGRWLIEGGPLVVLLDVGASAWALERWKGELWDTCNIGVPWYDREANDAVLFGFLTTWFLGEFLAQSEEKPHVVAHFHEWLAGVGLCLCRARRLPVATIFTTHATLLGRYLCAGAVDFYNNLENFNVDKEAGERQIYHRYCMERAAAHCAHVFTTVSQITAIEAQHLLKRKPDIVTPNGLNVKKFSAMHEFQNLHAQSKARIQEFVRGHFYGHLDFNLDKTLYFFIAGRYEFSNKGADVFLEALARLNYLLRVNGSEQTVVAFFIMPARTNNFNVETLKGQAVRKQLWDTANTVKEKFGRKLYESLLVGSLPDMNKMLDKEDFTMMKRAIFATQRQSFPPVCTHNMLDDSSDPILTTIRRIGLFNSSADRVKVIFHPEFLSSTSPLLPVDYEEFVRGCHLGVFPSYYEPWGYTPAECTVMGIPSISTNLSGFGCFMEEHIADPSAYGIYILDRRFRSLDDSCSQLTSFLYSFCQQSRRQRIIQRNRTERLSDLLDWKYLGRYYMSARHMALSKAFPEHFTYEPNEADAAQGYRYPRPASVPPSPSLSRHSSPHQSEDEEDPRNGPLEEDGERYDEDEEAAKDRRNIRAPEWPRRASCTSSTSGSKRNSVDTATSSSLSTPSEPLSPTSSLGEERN
Sequence of UniProt Q03014 (Q03014 whole entry, looked up): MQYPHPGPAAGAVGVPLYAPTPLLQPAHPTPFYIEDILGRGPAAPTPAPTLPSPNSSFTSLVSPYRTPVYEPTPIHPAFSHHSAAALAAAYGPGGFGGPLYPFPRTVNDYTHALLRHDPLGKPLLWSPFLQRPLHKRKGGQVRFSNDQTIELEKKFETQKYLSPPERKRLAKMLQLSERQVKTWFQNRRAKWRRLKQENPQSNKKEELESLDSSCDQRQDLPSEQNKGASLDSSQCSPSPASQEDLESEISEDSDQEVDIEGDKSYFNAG

log2 fold change, inactive:
GGA2 (UniProt Q9UJY4) -0.004
HDHD2 (UniProt Q9H0R4) 0.024
IFITM3 (UniProt Q01628) 0.09
FBXO42 (UniProt Q6P3S6) 0.036
GNPAT (UniProt O15228) 0.03
HNRNPK isoform 2 (UniProt P61978) 0.051
GATD1 (UniProt Q8NB37) -0.014
GCC2 (UniProt Q8IWJ2) 0.024

The targets below were run with COc1cccc2cc(-c3nc([C@H]4CC[C@H](C(=O)O)CC4)n4ncnc(N)c34)[nH]c12 in the same assay as above.
How it was run: as §1

log2 fold change, inactive:
IGF2BP2 (UniProt Q9Y6M1) -0.113
GBA2 (UniProt Q9HCG7) -0.062
HADHA (UniProt P40939) -0.088
GCSH (UniProt P23434) 0.001
HEATR5B (UniProt Q9P2D3) 0.033
GBF1 (UniProt Q92538) -0.054
GOLPH3 (UniProt Q9H4A6) 0.012
GYS1 (UniProt P13807) -0.165
GNS (UniProt P15586) 0.039
FIS1 (UniProt Q9Y3D6) 0.069
HMGB3 (UniProt O15347) 0
HHEX (UniProt Q03014) 0.053
GSR (UniProt P00390) 0.043
GLUD2 (UniProt P49448) 0.023
FBL (UniProt P22087) -0.069
FCHO1 (UniProt O14526) 0.022
